This passage reports composite z-score and z-score results from PubChem BioAssay.

The nature of assay [1]: compounds binding Alexa647 anti-His antibody – biochemical, small-molecule microarray, 635 nm fluorescence, artefact control for SMM control protein annotation, primary screen (AID 1128).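 Note: score merges feature fluorescence with signal-to-noise for each printed compound spot.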 Conditions: higher = more signal.
The test system of assay [2] is Human papillomavirus type 1a E7 protein (residues 1-88). Nature of the assay: HPV1a E7 small-molecule binders, primary screen, biochemical, small-molecule microarray, residues 1-88, 635 nm (AID 1129). The following applies: small-molecule microarray binding, fluorescence 635 nm; higher = more signal.
Assay [3] deals with Focal adhesion kinase 1 (Homo sapiens) (UniProt Q05397). Description: PTK2 protein binding on printed compound slides – biochemical, small-molecule microarray, 635/667 nm fluorescence, BSA, DTT, primary screen (AID 1130).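 Note: composite of spot emission at 667 nm and signal to noise over triplicate slides.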 The following applies: 635 nm fluorescence, higher = more signal.
Sequence of Focal adhesion kinase 1 (Homo sapiens) (Q05397 whole entry, looked up): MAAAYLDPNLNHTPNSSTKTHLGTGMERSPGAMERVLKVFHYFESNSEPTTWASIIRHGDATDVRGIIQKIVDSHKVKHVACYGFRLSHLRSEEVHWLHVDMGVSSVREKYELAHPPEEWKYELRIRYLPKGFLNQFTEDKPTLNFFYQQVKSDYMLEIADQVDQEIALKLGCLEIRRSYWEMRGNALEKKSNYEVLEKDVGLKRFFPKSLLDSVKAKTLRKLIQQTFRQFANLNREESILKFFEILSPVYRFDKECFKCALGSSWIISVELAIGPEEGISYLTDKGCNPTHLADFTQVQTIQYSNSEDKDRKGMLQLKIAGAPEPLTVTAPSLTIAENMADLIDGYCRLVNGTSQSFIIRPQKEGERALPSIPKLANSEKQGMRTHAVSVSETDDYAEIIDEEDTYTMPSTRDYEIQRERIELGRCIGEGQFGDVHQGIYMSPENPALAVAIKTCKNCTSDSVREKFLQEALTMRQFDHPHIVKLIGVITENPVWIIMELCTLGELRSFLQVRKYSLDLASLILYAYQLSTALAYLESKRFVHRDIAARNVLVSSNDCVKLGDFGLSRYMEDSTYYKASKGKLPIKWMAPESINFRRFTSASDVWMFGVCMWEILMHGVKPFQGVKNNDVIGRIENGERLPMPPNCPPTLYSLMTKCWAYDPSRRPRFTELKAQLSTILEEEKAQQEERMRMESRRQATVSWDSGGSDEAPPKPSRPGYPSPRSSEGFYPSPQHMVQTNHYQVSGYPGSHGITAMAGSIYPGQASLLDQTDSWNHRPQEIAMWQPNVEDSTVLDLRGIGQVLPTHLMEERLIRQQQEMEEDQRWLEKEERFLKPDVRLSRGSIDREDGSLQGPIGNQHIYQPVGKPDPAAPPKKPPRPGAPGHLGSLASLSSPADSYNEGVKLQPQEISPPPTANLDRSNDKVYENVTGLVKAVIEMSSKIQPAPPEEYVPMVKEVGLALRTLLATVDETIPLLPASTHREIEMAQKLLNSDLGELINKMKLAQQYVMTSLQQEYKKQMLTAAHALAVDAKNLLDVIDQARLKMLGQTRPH
The subject of assay [4] is Fibrinogen (Alexa647-labelled). Nature of the assay: Alexa647-fibrinogen binding to printed small molecules – biochemical, small-molecule microarray, 635/667 nm fluorescence, artefact control for SMM control-protein annotation, profiling panel (AID 1131).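 Note: z-score merges 667 nm fluorescence with per-spot signal-to-noise over triplicate slides.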 Conditions: fibrinogen-A647 binding fluorescence, higher = more signal.
The target of assay [5] is Follistatin (Homo sapiens) (UniProt P19883). Nature of the assay: FST protein binding to printed compounds – biochemical, small-molecule microarray, 635/667 nm fluorescence, primary screen (AID 1132). The following applies: 635 nm fluorescence, higher = more signal.
Sequence of Follistatin (Homo sapiens) (P19883 whole entry, looked up): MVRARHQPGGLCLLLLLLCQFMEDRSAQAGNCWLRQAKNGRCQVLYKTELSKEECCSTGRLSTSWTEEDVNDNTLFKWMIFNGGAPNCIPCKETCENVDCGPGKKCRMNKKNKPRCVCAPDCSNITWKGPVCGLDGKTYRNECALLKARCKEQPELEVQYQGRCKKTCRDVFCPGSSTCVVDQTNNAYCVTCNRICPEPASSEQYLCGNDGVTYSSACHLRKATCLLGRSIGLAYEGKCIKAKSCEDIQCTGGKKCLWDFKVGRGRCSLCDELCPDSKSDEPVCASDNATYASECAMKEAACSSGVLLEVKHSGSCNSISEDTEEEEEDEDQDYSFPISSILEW
The target of assay [6] is Fibroblast growth factor 2 (Homo sapiens) (UniProt P09038). Nature of the assay: basic fibroblast growth factor binding to printed compounds – biochemical, small-molecule microarray, 635/667 nm fluorescence, primary screen (AID 1133). The following applies: FGF2, fluorescence 635/667, higher = more signal.
Sequence of Fibroblast growth factor 2 (Homo sapiens) (P09038 whole entry, looked up): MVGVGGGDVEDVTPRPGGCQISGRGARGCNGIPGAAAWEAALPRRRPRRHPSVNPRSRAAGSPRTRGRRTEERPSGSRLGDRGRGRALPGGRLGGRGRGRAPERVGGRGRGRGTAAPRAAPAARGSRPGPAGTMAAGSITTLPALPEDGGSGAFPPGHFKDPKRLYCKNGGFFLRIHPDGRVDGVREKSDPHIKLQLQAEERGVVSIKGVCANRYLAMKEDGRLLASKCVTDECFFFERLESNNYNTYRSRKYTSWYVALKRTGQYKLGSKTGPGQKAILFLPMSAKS
A short description of assay [7]: JC-1 mitochondrial potential readout, lung cancer cells – cell-based, A549, JC-1 fluorescence, basal, 24 h, 100 nL, profiling panel (AID 1138).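 Note: A549 lung adenocarcinoma cells under basal conditions with no added stimulus; test concentration not given here.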 Conditions: higher = more signal.
For the next assay, the system named is Lefty1. Description: Lefty1 protein binding to printed compounds – biochemical, small-molecule microarray, 635/667 nm fluorescence, primary screen (AID 1139). The following applies: fluorescence 635/667, higher = more signal.
Assay [8] relates to wheat germ agglutinin (Triticum aestivum), Alexa647-labelled. Nature of the assay: Alexa647-WGA lectin binding to printed small molecules – biochemical, small-molecule microarray, 635/667 nm fluorescence, artefact control for SMM control-protein annotation, profiling panel (AID 1140).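 Note: score merges 667 nm feature emission with signal to noise over triplicate slides.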 The following applies: WGA-A647 binding, 635 nm fluorescence, higher = more signal.
Assay [9] deals with Luciferin 4-monooxygenase (Photinus pyralis) (UniProt P08659). Description: inhibition of purified Photinus pyralis luciferase – biochemical, luminescence, purified enzyme, 2006 set, primary screen (AID 1141).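 Note: cell-free assay with purified firefly luciferase at 100 ng per well in PBS; test concentration not given here.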 Conditions: purified firefly luciferase, SteadyGlo luminescence, 30 min; higher = more signal, called active from +8 up or from −8 down.
Sequence of Luciferin 4-monooxygenase (Photinus pyralis) (P08659 whole entry, looked up): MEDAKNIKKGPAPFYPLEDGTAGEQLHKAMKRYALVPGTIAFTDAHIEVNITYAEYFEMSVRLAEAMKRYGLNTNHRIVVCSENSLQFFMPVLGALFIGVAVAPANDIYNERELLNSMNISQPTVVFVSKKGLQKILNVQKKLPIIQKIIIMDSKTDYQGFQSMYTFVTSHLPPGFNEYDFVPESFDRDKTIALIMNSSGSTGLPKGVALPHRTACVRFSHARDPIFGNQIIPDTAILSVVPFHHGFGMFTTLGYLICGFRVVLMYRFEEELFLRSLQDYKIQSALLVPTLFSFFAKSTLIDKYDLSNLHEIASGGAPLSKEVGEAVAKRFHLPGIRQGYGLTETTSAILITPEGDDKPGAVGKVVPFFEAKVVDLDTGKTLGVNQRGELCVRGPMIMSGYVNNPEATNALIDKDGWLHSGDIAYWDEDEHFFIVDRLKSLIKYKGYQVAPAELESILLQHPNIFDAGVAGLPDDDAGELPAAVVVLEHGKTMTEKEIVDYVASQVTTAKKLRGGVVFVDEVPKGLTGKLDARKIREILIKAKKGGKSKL
For assay [10], the system named is Wnt5a (protein binding on small-molecule microarray). Description: small molecules binding Wnt5a protein – biophysical, small-molecule microarray, 635/667 nm fluorescence, primary screen (AID 1142).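 Note: fluorescence read at 667 nm with signal to noise per printed feature.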 Conditions: 635 nm fluorescence, higher = more signal.
Assay [11] is described as follows: ATP-based viability of Huh7 replicon cells – cell-based, CellTiter-Glo luminescence, basal, 48 h, cytotoxicity control for HCV replication inhibitor project, primary screen (AID 1143).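 Note: Huh7 hepatoma cells carrying a hepatitis C replication reporter with no stimulus; test concentration not given here.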 The following applies: higher = more signal, called active from +8 up or from −8 down. On the technique in general: In antiviral work, replicon cells carry a viral genome segment that copies itself.

The nature of assay [12]: Pseudomonas biofilm growth suppression – PAO1 strain, BacTiter-Glo luminescence, LB-PBS, primary screen (AID 1144). The following applies: P. aeruginosa PAO1 biofilm, 12 h, higher = more signal.
Assay [13] is described as follows: basal CRE-LacZ reporter activity in PC12 – cell-based, unstimulated, primary screen (AID 1145). Conditions: no forskolin, luminescence, 4.5 h, higher = more signal, called active from +8 up or from −8 down.
A short description of assay [14]: forskolin-driven CRE-LacZ activity in PC12 – cell-based, CRE-LacZ reporter, forskolin-stimulated, primary screen (AID 1146).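 Note: PC12 cells with 6xCRE LacZ reporter stimulated by forskolin 10 µM; beta-galactosidase reporter signal reflecting CREB driven transcription.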 Conditions: luminescence, 4.5 h, higher = more signal, called active from +8 up or from −8 down.
Assay [15] concerns the target Streptavidin (Streptomyces avidinii) (UniProt P22629). Description: compounds binding control protein streptavidin – biophysical, small-molecule microarray, 635/667 nm fluorescence, artefact control for SMM compound annotation, primary screen (AID 1147).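 Note: signal reflects streptavidin binding to arrayed compounds as a control protein.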 Conditions: higher = more signal.
Assay [16] can be described thus: probe aInhba binding on compound microarray – biochemical, small-molecule microarray, 635/667 nm fluorescence, primary screen (AID 1148).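 Note: score merges 667nm spot fluorescence with signal-to-noise for antibody binding to printed compounds.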 Conditions: higher = more signal.
In assay [17] the target is Torsin-1A (Homo sapiens) (UniProt O14656). Nature of the assay: TOR1A wild-type binding on microarray – cell lysate, small-molecule microarray, lysate, 635/667 nm, primary screen (AID 1149). Conditions: COS7 hTOR1A-WT lysate, 635 nm fluorescence, higher = more signal.
Sequence of Torsin-1A (Homo sapiens) (O14656 whole entry, looked up): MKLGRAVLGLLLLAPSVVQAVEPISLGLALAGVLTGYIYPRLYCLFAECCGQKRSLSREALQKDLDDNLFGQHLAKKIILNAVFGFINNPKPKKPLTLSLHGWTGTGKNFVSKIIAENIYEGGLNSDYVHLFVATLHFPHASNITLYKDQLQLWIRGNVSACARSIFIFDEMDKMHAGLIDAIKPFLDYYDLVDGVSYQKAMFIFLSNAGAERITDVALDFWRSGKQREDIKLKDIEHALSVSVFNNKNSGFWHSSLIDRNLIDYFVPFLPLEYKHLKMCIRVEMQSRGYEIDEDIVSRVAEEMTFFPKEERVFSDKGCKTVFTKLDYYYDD
For assay [18] the target is unchanged. Nature of the assay: torsin A mutant lysate binding on microarrays – cell lysate, small-molecule microarray, COS7 lysate, 635/667 nm fluorescence, primary screen (AID 1150).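 Note: score pools 667 nm emission and signal to noise measuring lysate protein binding.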 The following applies: COS7 hTOR1A mutant lysate, 635 nm fluorescence, higher = more signal.
The test system of assay [19] is Sonic hedgehog protein (Shh). Description: Sonic hedgehog microarray binding compounds – biochemical, small-molecule microarray, 635/667 nm fluorescence, primary screen (AID 1151).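 Note: Shh protein binding to compounds spotted on small-molecule microarray slides; score combines spot fluorescence intensity with signal-to-noise across triplicate slides.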 Conditions: 635 nm fluorescence, higher = more signal.

Several values for one entry are separate records, joined by “and”; a condition that tells them apart may be missing. Identical values can stand only once. Activity calls are given as the source filed them. Unless noted, the rule behind the calls is not given here.

Sequence of Streptavidin (Streptomyces avidinii) (P22629 whole entry, looked up): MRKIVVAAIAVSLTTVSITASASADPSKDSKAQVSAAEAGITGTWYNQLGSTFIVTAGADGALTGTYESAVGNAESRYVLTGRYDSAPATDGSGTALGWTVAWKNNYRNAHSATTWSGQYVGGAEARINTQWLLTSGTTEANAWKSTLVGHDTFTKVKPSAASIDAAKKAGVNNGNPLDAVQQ

Turning to `C=CCN(CCCC)C(=O)C1N(CCOCCO)C(=O)C2C(C(=O)O)C3C=CC21O3` (stereo not given), the composite z-score was 1.11 and -1.66 in [1]; -0.741 and -0.901 in assay [2]; -0.619 and -0.291 in assay [3]; -1.43 and -0.885 in [4]; -0.817 and -1.32 in [5]; -1.68 and -1.4 in [6]. In addition, the composite z-score with Lefty1 is -1.6 and -2.23; in assay [8], -0.557 and -0.16; in assay [10] it was -0.978 and -0.38; in assay [15], -1.6 and -1.56; in [16] it was -0.128 and -0.353; with Torsin-1A (Homo sapiens) [17], -3.18 and -0.099. Further, the composite z-score with Torsin-1A (Homo sapiens) [18] is -2.51 and 2.04; in assay [19], -1.52 and -1.51. Besides, the z-score in [7] was -0.409 and -0.724; in assay [9] it was 0.694 (inactive) and 0.806 (inactive); in assay [11], 0.757 (inactive) and -0.117 (inactive); in [12], 1.42 (inactive) and 1.2 (inactive); in [13] it was -0.899 (inactive) and -0.497 (inactive); in assay [14], -0.327 (inactive) and -0.267 (inactive).
`CN1C(=O)C2CC=C([C@H]3Oc4ccccc4S(=O)(=O)N4CCC[C@@H]34)CC2C1=O` (stereo not given in full): the composite z-score in [1] is 0.009 and -0.183; in assay [2], -0.984 and -0.409; in [3] it was 0.285 and 0.14; in [4], 0.0887 and -1.25; in [5], -0.375 and -0.417; in assay [6] it was -0.19 and -0.132. For the same molecule, the composite z-score with Lefty1 is -0.499 and 0.192; in [8], -0.213 and -1.39; in assay [10], -0.0808 and 0.53; in assay [15], -0.0329 and -0.212; in assay [16], -0.0963 and -0.0874; in the assay with Torsin-1A (Homo sapiens) [17], -0.0871 and -0.296. The composite z-score with Torsin-1A (Homo sapiens) [18] was 0.075 and -0.165; in assay [19], -0.306 and -0.272. Moreover, the z-score is -0.719 and -0.239 in [7]; 0.156 (inactive) and 0.737 (inactive) in [9]; 0.0836 (inactive) and -0.243 (inactive) in [11]; -0.129 (inactive) and -0.419 (inactive) in assay [12]; -1.32 (inactive) and -0.327 (inactive) in [13]; 0.123 (inactive) and 0.707 (inactive) in [14].
`C[C@@H]1CC[C@@H](C(=O)O)N[C@H]1c1ccc(-c2ccco2)cc1`: the composite z-score in assay [1] is 0.893; in [2], -0.253; in assay [3], 0.0242; in assay [4], 1.02; in assay [5], 1.32; in assay [6] it was 1.14. Besides, the composite z-score in the assay with Lefty1 is 1.18; in assay [8], 0.589; in assay [10], 0.266; in [15], 0.192; in assay [16] it was -0.0791; with Torsin-1A (Homo sapiens) [17] it was 1. Besides, the composite z-score in the assay with Torsin-1A (Homo sapiens) [18] is 0.406; in assay [19], 0.611. Also, the z-score in assay [7] is 1.41; in [9] it was -0.906 (inactive); in [11], 0.0233 (inactive); in assay [12], -0.778 (inactive); in [13] it was -0.339 (inactive); in assay [14], -0.885 (inactive).
Take `C=C[C@H](C)[C@@H](O)c1ccc(OCCO)cc1`: the composite z-score in [1] was -0.419 and 0.713; in [2] it was -1.38 and -0.449; in assay [3] it was -0.996 and -0.139; in assay [4], -1.48 and 0.462; in [5], 0.42 and 0.345; in [6] it was 0.036 and -0.488. Also, the composite z-score with Lefty1 is -0.931 and 0.134; in [8], -0.449 and 0.106; in assay [10] it was -0.827 and -0.751; in assay [15] it was 0.129 and -0.772; in assay [16] it was -0.37 and -0.208; in the assay with Torsin-1A (Homo sapiens) [17], -1.96 and -1.8. Further, the composite z-score in the assay with Torsin-1A (Homo sapiens) [18] was -2.09 and -1.25; in assay [19], 0.134 and 0.524. The z-score is -0.459 and 1.14 in assay [7]; -3.17 (inactive) and -4 (inactive) in assay [9]; -1.64 (inactive) and 0.216 (inactive) in assay [11]; 0.0711 (inactive) and -0.987 (inactive) in [12]; -0.883 (inactive) and 0.861 (inactive) in assay [13]; -0.783 (inactive) and -0.722 (inactive) in [14].
